Reference: PubChem BioAssay
The source made the active and inactive calls.

Key:
[1] = small molecules captured by biotinylated probe aFSTL3 – biochemical, small-molecule microarray, fluorescence 635/667, stem cell growth factor project, primary screen (AID 1064); conditions: higher = more signal;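 further: measures binding of the biotinylated anti-FSTL3 antibody to printed compounds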
[2] = binders from COS7 lysate, DM2A8 probe, primary screen, torsin A project, cell lysate, small-molecule microarray, fluorescence 635/667 (AID 1065); conditions: higher = more signal, COS7 lysate expressing mutant human TOR1A
[3] = small molecules captured by biotinylated probe aFGF2 – biochemical, small-molecule microarray, fluorescence 635/667, stem cell growth factor project, primary screen (AID 1067); conditions: higher = more signal;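 further: measures binding of biotinylated aFGF2 protein to printed compounds on slides; z-score merges feature fluorescence and signal-to-noise across triplicate slides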
[4] = small molecules captured by biotinylated probe aFGF10 – biochemical, small-molecule microarray, fluorescence 635/667, stem cell growth factor project, primary screen (AID 1071); conditions: higher = more signal;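 further: score merges 667 nm spot intensity and signal to noise from triplicate slides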
[5] = target: Neurogenic locus notch homolog protein 2 (Homo sapiens) (UniProt Q04721); experiment: small molecules binding Notch2 protein – biochemical, small-molecule microarray, 635 nm fluorescence, stem cell growth factors, primary screen (AID 1073); conditions: higher = more signal
[6] = target: Pro-neuregulin-1, membrane-bound isoform (Homo sapiens) (UniProt Q02297); experiment: small molecules binding neuregulin-1 protein – biochemical, small-molecule microarray, fluorescence 635/667, psychiatric disease protein project, primary screen (AID 1075); conditions: NRG1 binding, 635 nm fluorescence, higher = more signal;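 further: score combines 667 nm spot fluorescence with signal to noise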
[7] = tested on: Neuregulin-1 EGF-like domain; experiment: small molecules binding NRG1 EGF domain – biochemical, small-molecule microarray, 635 nm fluorescence, primary screen (AID 1081); conditions: higher = more signal;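 further: binding of the protein to compounds printed on small-molecule microarray slides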
[8] = FRG1 expression reporter modulators in myotubes – cell-based, C2C12 myotubes, firefly/Renilla luciferase, luminescence, FRG1 inhibition for FSHD, primary screen (AID 1084); conditions: FRG1 promoter luciferase, higher = more signal, called active from +8 up or from −8 down
[9] = small molecules captured by biotinylated probe aFST – biochemical, small-molecule microarray, fluorescence 635/667, stem cell growth factor project, primary screen (AID 1086); conditions: higher = more signal;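 further: score merges 667 nm fluorescence with signal-to-noise of each printed compound spot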
[10] = binders of probe aHhip on microarray, primary screen, stem cell growth factor project, biochemical, small-molecule microarray, fluorescence 635/667 (AID 1087); conditions: higher = more signal;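 further: score merges spot fluorescence at 667nm with spot signal to noise ratio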

Neurogenic locus notch homolog protein 2 (Homo sapiens), sequence (Q04721 whole entry, looked up, canonical isoform): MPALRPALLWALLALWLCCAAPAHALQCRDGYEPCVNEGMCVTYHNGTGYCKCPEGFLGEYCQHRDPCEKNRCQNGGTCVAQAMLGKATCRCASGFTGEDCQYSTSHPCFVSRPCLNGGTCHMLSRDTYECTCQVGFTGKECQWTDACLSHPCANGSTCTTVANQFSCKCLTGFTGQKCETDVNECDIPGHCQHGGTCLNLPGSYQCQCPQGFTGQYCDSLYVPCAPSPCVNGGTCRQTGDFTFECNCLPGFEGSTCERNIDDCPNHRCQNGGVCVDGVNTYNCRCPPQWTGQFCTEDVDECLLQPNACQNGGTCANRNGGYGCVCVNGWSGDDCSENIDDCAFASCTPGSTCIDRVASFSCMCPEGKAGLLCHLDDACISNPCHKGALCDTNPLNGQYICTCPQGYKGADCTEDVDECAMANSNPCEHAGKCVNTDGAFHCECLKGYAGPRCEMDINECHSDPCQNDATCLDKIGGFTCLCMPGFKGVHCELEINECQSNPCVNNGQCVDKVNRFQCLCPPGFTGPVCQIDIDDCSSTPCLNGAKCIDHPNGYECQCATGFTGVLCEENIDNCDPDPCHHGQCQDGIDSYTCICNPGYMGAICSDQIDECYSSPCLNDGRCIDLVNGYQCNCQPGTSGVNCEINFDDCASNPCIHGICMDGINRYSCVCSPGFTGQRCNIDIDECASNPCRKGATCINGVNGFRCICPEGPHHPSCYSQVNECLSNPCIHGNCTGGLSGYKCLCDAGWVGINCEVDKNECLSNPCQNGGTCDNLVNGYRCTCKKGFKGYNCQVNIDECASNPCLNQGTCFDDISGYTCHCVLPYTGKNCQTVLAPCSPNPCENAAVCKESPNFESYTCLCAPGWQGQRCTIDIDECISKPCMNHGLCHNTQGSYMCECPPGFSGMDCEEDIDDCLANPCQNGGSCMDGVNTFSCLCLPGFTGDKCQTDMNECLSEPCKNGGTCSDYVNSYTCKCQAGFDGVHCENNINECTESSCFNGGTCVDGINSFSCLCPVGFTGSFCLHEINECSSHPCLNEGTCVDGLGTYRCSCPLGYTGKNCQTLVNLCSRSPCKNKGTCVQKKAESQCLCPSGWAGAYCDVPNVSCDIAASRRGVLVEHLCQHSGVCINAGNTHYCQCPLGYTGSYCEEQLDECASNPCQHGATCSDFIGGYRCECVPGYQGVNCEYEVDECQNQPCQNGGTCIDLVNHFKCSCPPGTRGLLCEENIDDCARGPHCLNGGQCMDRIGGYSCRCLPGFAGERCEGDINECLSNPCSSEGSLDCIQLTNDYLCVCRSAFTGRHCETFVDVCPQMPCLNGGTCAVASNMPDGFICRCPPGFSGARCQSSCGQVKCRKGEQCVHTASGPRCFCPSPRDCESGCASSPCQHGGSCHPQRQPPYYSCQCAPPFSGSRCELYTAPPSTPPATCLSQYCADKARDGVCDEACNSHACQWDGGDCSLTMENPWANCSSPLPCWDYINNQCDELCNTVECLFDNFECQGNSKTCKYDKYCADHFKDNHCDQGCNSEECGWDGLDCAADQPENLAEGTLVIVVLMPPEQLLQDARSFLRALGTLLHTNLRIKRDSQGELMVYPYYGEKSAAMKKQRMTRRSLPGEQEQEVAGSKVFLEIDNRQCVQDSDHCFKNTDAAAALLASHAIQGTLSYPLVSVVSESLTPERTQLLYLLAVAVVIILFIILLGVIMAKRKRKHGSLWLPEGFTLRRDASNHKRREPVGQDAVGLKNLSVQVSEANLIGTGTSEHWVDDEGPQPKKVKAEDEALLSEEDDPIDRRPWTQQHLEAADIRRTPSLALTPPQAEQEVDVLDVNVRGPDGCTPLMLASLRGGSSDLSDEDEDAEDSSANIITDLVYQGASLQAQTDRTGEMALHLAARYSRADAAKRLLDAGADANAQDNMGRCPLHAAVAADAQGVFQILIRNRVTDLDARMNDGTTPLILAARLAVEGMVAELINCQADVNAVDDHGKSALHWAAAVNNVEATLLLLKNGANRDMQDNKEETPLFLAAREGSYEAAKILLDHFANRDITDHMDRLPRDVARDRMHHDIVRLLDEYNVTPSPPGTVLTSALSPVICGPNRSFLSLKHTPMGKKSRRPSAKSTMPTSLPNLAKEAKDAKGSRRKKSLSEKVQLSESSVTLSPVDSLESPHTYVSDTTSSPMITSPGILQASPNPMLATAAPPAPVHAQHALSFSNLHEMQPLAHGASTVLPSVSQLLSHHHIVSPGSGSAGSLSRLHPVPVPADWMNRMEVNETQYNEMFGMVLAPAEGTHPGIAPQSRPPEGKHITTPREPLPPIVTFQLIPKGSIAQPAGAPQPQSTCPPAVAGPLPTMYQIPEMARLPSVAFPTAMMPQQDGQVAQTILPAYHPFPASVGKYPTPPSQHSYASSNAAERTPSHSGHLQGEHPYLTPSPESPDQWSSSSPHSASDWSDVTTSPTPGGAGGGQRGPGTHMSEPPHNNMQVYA
Pro-neuregulin-1, membrane-bound isoform (Homo sapiens), sequence (Q02297 whole entry, looked up, the tested form may be a part, canonical isoform): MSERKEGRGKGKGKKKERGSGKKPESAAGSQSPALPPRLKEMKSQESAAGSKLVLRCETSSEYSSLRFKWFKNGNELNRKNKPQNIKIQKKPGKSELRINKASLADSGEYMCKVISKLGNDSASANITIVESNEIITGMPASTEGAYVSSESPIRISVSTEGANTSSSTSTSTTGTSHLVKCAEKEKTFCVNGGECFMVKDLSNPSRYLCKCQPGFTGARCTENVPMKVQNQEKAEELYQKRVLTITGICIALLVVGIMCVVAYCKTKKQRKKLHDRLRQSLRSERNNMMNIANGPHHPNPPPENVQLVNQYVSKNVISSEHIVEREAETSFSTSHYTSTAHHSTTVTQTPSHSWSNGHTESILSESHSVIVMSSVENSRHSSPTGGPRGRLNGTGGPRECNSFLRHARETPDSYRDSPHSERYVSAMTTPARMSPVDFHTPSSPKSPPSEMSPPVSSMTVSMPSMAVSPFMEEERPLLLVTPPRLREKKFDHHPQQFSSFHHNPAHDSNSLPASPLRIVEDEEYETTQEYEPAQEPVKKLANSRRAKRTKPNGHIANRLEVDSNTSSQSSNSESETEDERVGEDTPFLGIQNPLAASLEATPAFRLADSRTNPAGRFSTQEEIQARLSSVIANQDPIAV

| SMILES | composite z-score [1] | composite z-score [2] | composite z-score [3] | composite z-score [4] | composite z-score [5] | composite z-score [6] | composite z-score [7] | z-score [8] | composite z-score [9] | composite z-score [10] |
| --- | --- | --- | --- | --- | --- | --- | --- | --- | --- | --- |
| CCOC(=O)[C@H](CC(C)C)NC(=O)CCC1CC(OC(=O)NCCc2ccc(F)cc2)CC2(CCCC(COC(=O)NCCC(C)C)O2)O1 (stereo not given in full) | -0.44 | 0.289 | -0.083 | 0.297 | -0.383 | 0.797 | 0.98 | 1.25 (inactive) | -0.128 | 0.0722 |
| C#CCCCON=C1C[C@@H](O)[C@@H](O)[C@@H]2[C@@H]3C(=O)N(c4ccc(F)cc4F)C(=O)[C@@H]3CC[C@@H]12 | -0.398 | 1.69 | -0.138 | 0.103 | 0.329 | 0.0095 | -0.114 | -0.236 (inactive) | 0.0638 | 0.235 |
| COC(=O)C=CCCc1coc(C=CCNC(=O)OC)n1 | -0.0195 | 0.924 | 0.202 | 0.833 | 0.485 | -0.0679 | 0.492 | 0.721 (inactive) | 1.04 | 0.851 |
| O=C1C[C@@H](O)[C@@H](O)[C@@H]2[C@@H]3C(=O)N(C[C@@H]4CCCO4)C(=O)[C@@H]3CC[C@H]12 | -0.469 | 0.207 | -0.0901 | 0.377 | 0.733 | 0.17 | 0.723 | -0.0616 (inactive) | 0.158 | -0.487 |
| COC(=O)[C@@H]1CC[C@H](C)[C@@H](c2ccc(C)cc2)N1C(=O)c1ccc(C=NO[C@@H](C)c2cn([C@H](CO)Cc3ccccc3)nn2)cc1 | -0.612 | -0.0378 | -0.0943 | 0.496 | 1.11 | 0.327 | 0.477 | -3.25 (inactive) | 0.517 | 0.25 |
| CC(C)CCN1CCc2nc(COc3ccccc3)c3c(c2C1)CO[C@@H](C)C3 | 0.188 | 0.369 | -0.0819 | 0.0995 | -0.0065 | 0.385 | 0.135 | 0.0476 (inactive) | 0.138 | 0.0623 |
| C#CCCCON=C1C[C@@H](O)[C@@H](O)[C@@H]2[C@@H]3C(=O)N(c4ccc(F)cc4F)C(=O)[C@@H]3CC[C@H]12 | -0.381 | 0.872 | -0.0788 | 0.216 | 0.342 | 0.454 | 0.765 | -1.17 (inactive) | 0.326 | 0.0373 |
| CCCCc1nc2c(c3c1C[C@H](C)OC3)CN(CCOc1ccccc1)CC2 | -0.43 | 0.575 | -0.149 | 0.414 | 0.882 | 0.363 | 0.881 | -1.55 (inactive) | 0.192 | 0.213 |
| COC(=O)CC=C[C@@H](C)[C@@H](C=NO[C@@H]1O[C@H](COC(C)=O)[C@@H](OC(C)=O)[C@H](OC(C)=O)[C@H]1OC(C)=O)NS(=O)(=O)c1ccc(C)cc1 | -0.486 | 0.969 | -0.158 | 0.367 | 1.11 | -0.993 | -1.37 | -0.443 (inactive) | 0.068 | -0.0645 |
| CCO[C@H](c1cc(OC)cc([N+](=O)[O-])c1OC)[C@H](C)C=CCC(=O)OC | -0.413 | 0.13 | -0.22 | -0.0567 | -0.3 | -0.264 | -0.997 | 0.157 (inactive) | -0.185 | -0.479 |
| CC(C)CON=C1C[C@@H](O)[C@@H](O)[C@@H]2[C@@H]3C(=O)N(C[C@@H]4CCCO4)C(=O)[C@@H]3CC[C@@H]12 | -0.308 | -0.0385 | -0.132 | 0.0654 | -0.489 | -0.672 | -0.321 | -0.108 (inactive) | -0.271 | -0.0994 |
| C[C@H]1Cc2c(COc3ccccc3)nc3c(c2CO1)CN(CCOc1ccccc1)CC3 | -0.762 | 0.665 | -0.0468 | 0.503 | 1.28 | 0.455 | 0.794 | -1.16 (inactive) | 0.0632 | -0.174 |
| CCOC(=O)CCN1C(=O)[C@H]2[C@H]3[C@H](O)[C@H](O)CC(=NNC(=O)OCc4ccccc4)[C@@H]3CC[C@H]2C1=O | -0.326 | 0.695 | -0.158 | 0.504 | 0.88 | 0.716 | 0.971 | -0.518 (inactive) | 0.111 | -0.189 |
